Here are results for 5 compounds from PubChem BioAssay (EPA / NIEHS).

Inconclusive results are not listed. Active and inactive are the calls of the source. The calls were made as follows, unless noted: active = hit-call score of the fitted dose curve at least 0.9, where 1 is the maximum; inconclusive = response in the unintended direction; inactive = score below 0.9.

Test [1] can be described thus: TOX21_p53_BLA_p2_viability: Viability Assessment in the Tox21 HCT-116 p53 Agonism Beta-lactamase Assay, Phase 2 (AID 2283591).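 Also: compound exposure lasted 16 h at 37 °C; actives lower the ATP signal meaning cytotoxicity.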 In a few lines:
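HCT-116 p53-bla cells (4000/well) rested 5 h at 37C, then received compounds in DMSO (217-fold dilution) for 16 h at 37C, 5% CO2. After the CCF4 read, CellTiter-Glo was added; ATP luminescence was read after 30 min at room temperature.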

Test [2] has as its target Cellular tumor antigen p53 (Homo sapiens) (UniProt P04637). Kind of test: TOX21_p53_BLA_p2_ratio: Tox21 HCT-116 p53 Agonism Beta-lactamase Assay, Ratio, Phase 2 (AID 2283592). In a few lines:
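Ratio endpoint: beta-lactamase cleavage of CCF4-AM, blue (460 nm) over green (530 nm). HCT116 reporter line; 16 h treatment, 37C; substrate 2 h RT.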

The nature of test [3]: TOX21_p53_BLA_p3_viability: Viability Assessment in the Tox21 HCT-116 p53 Agonism Beta-lactamase Assay, Phase 3 (AID 2283593).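 Also: cells exposed to compound for 16 h before reading.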 In a few lines:
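HCT-116 cells (4000/well) rested 5 h at 37C, then got DMSO compounds by pin tool (217-fold dilution) for 16 h at 37C, 5% CO2. After the bla read, CellTiter-Glo was added and luminescence read at 30 min, room temperature.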

Test [4] deals with Cellular tumor antigen p53 (Homo sapiens) (UniProt P04637). Put plainly: TOX21_p53_BLA_p5_ratio: Tox21 HCT-116 p53 Agonism Beta-lactamase Assay, Ratio, Phase 5 (AID 2283599). In a few lines:
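HCT-116 cells carrying a p53-inducible beta-lactamase reporter were seeded at 4000 cells/well and dosed after 5 h with compound in DMSO (217-fold dilution). After 16 h at 37C, CCF4-AM substrate was added for 2 h, and the 460/530 nm emission ratio was scored as gain-of-signal versus DMSO.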

Test [5] has the same target. Kind of test: TOX21_p53_BLA_p4_ratio: Tox21 HCT-116 p53 Agonism Beta-lactamase Assay, Ratio, Phase 4 (AID 2283601). In a few lines:
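HCT116 cells carrying an inducible beta-lactamase reporter were plated at 4000 cells/well, rested 5 h, then exposed to compounds in DMSO (217-fold dilution) for 16 h at 37C. CCF4-AM substrate was loaded 2 h at room temperature; 460/530 nm emission ratio scored gain-of-signal versus DMSO.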

Test [6] in a line: CCTE_Harrill_HTTr_Viability_MCF7: CCTE's 6-hour Cell Viability Assessment for the High-Throughput Transcriptomics (HTTr) Platform, in MCF-7 cells cultured in DMEM + 10% fetal bovine serum, Harrill Lab (AID 2284010; active = hit-call score of the fitted dose curve at least 0.9, where 1 is the maximum; inactive = score below 0.9). In a few lines: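 PI exclusion, high-content imaging; 8-pt dilution series, 6 h exposure; bidirectional fit vs DMSO (neg. ctrl/baseline); gain of signal = loss of membrane integrity.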

A short description of test [7]: CCTE_Harrill_HTTr_Apoptosis_MCF7: CCTE's 6-hour Apoptosis Assessment for the High-Throughput Transcriptomics (HTTr) Platform, in MCF-7 cells cultured in DMEM + 10% fetal bovine serum, Harrill Lab (AID 2284011; active = hit-call score of the fitted dose curve at least 0.9, where 1 is the maximum; inactive = score below 0.9). In a few lines:
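MCF-7 cells in DMEM + 10% fetal bovine serum were exposed to chemicals for 6 hours over an eight-point dilution series. Caspase-3/7 activation was imaged by high content imaging with CellEvent Caspase 3/7 Green; bidirectional fitting used DMSO as baseline.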

For test [8], the target named is Cellular tumor antigen p53 (Homo sapiens) (UniProt P04637). Put plainly: TOX21_p53_BLA_p3_ratio: Tox21 HCT-116 p53 Agonism Beta-lactamase Assay, Ratio, Phase 3 (AID 2283596). In a few lines:
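Cells were seeded at 4000/well, rested 5 h at 37C, then dosed with DMSO compound solutions (217-fold dilution) for 16 h. CCF4-AM substrate was loaded for 2 h at room temperature, and the 460/530 nm emission ratio was fitted for gain of signal versus DMSO.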

Test [9] in a line: TOX21_p53_BLA_p4_viability: Viability Assessment in the Tox21 HCT-116 p53 Agonism Beta-lactamase Assay, Phase 4 (AID 2283597).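 Also: hits lower the luminescence signal meaning cytotoxicity.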 In a few lines: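 Cytotoxicity was inferred from loss of CellTiter-Glo luminescence. HCT116 cells had been dosed with compounds after 5 h plating, incubated 16 h at 37C and 5% CO2, and exposed to the CCF4-AM substrate for 2 h.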
Test [10] is described as follows: TOX21_p53_BLA_p5_viability: Viability Assessment in the Tox21 HCT-116 p53 Agonism Beta-lactamase Assay, Phase 5 (AID 2283600). In a few lines: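 Luciferase-coupled ATP quantitation of cells treated for 16 h (37C, 5% CO2) with test chemicals delivered in DMSO via a 217-fold dilution; 4000 cells/well; reagent incubated 30 min at room temperature before luminescence reading.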

Sequence of Cellular tumor antigen p53 (Homo sapiens) (P04637 whole entry, looked up): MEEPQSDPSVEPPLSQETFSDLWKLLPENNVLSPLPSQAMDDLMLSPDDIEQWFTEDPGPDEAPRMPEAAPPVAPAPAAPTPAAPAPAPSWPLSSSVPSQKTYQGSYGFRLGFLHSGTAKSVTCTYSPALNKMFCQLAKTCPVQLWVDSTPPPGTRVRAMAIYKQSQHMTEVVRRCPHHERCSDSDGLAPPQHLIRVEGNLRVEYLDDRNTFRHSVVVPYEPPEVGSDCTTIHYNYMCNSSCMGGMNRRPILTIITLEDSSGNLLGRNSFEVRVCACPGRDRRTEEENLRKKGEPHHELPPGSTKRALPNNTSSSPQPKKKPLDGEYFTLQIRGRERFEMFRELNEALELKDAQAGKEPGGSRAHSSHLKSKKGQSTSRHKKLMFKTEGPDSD

Turning to `Cc1cccc2sc3nncn3c12`, the result in test [1], in test [2], in test [3], in test [4], in test [5] and in test [6] was inactive. For the same compound, the result in test [7] was inactive.
For `C=CCOCC1CO1` (stereo not drawn), the outcome in test [1], in test [2], in [8], in test [9], in [4] and in [10] was inactive.
Regarding `CCCSc1cc(OC)c(CCN)cc1OC`, the outcome in test [1], in test [9] and in test [10] was inactive. Besides, the AC50 in test [2] was 26.1 µM (active); in test [8], 48 µM (active); in test [4] it was 43.7 µM (active); in test [5], 24.4 µM (active).
With `CN(C)c1ccc(N(C)C)cc1`, the result in [1], in test [2], in test [8], in test [9], in [4] and in test [5] was inactive.
As to `CC(Cl)CCl` (stereo not drawn), the outcome in test [1], in [2], in test [8], in test [9], in test [4] and in [10] was inactive. In test [5], the outcome was inactive.
